From PubChem BioAssay (NCI) come the findings set out here.

This is part of a sample that, as a whole, favours compounds with a hit. Of some 83,000 tested, about 20% had one in any assay.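 Single-concentration screen, 48 h exposure, 96-well plates. Endpoint: percent growth. Below 10 = active.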 Values without a mark were called inactive. Activity calls are given as the source filed them.

Test systems include SR leukemia; RPMI-8226 leukemia; OVCAR-8 ovarian; OVCAR-5 ovarian; OVCAR-4 ovarian; SK-OV-3 ovarian; IGROV1 ovarian; OVCAR-3 ovarian; HS 578T breast; NCI/ADR-RES ovarian.
Holding throughout (experiment): NCI-60 one-dose screen, 48 h (100 = growth as untreated, 0 = no growth, -100 = all killed)
What all share (conditions): 10 µM unless noted

Turning to `Cc1cc2c(C(=O)NCC#N)cccc2n1-c1nc2c(c(NCc3ccccc3)n1)CCCC2`, the growth with SR leukemia was 4.15% (active); in the assay with RPMI-8226 leukemia, 5.03% (active); with OVCAR-8 ovarian it was 8.66% (active); in the assay on OVCAR-5 ovarian it was 1.88% (active); with OVCAR-4 ovarian it was -8.8% (active); with SK-OV-3 ovarian it was -6.94% (active). The growth is -22.1% (active) in the assay with IGROV1 ovarian, -59.9% (active) in the assay on OVCAR-3 ovarian, 12% with HS 578T breast and 1.16% (active) with NCI/ADR-RES ovarian.

`CC(=O)Oc1ccc(/C=N/NC(N)=S)nc1`: the growth in the assay on SR leukemia is 27.9%; with RPMI-8226 leukemia it was 88.7%; in the assay with OVCAR-8 ovarian, 46.3%; in the assay on OVCAR-5 ovarian, 110%; with OVCAR-4 ovarian it was 56%; in the assay with SK-OV-3 ovarian, 88%. The growth was 92.3% with IGROV1 ovarian, 68% in the assay with OVCAR-3 ovarian, 127% in the assay with HS 578T breast and 41.9% with NCI/ADR-RES ovarian.

In the case of `CC1(C)CC(O)CCCCCCOc2c(CN)cccc2NC(=O)c2nc(cnc2N)-c2ccc(cc2)S1(=O)=O` (stereo not given), the growth with SR leukemia was -16.8% (active); with RPMI-8226 leukemia, -41.5% (active); in the assay with OVCAR-8 ovarian it was 23.5%; with OVCAR-5 ovarian it was 68.4%; with OVCAR-4 ovarian, -22.1% (active); with SK-OV-3 ovarian, 44.9%. Moreover, the growth in the assay with IGROV1 ovarian is 9.31% (active); with OVCAR-3 ovarian it was -5.21% (active); with HS 578T breast, 13.2%; with NCI/ADR-RES ovarian, 67.1%.

In the case of `CC(=O)[C@@H]1CC[C@]2(C(N)=O)CC[C@]3(C)[C@H](CC[C@@H]4[C@@]5(C)CCCNC(C)(C)[C@@H]5CC[C@]43C)[C@@H]12`, the growth with SR leukemia was 43.7%; in the assay on RPMI-8226 leukemia, 61.7%; with OVCAR-8 ovarian it was 98%; in the assay on OVCAR-5 ovarian, 91.5%; in the assay with OVCAR-4 ovarian, 84.6%; in the assay with SK-OV-3 ovarian, 108%. In addition, the growth in the assay on IGROV1 ovarian is 93.6%; in the assay with OVCAR-3 ovarian it was 89.3%; with HS 578T breast, 84.4%; in the assay with NCI/ADR-RES ovarian, 90.6%.

As for `O=C1c2cccc3c(-c4ccc5c(c4)ncn5C4CCCCC4)ccc(c23)C(=O)N1c1nc2ccccc2s1`, the growth with SR leukemia was 81%; in the assay with RPMI-8226 leukemia it was 75.6%; in the assay on OVCAR-8 ovarian, 98%; with OVCAR-5 ovarian, 102%; in the assay with OVCAR-4 ovarian, 79.1%; in the assay on SK-OV-3 ovarian it was 95%. For the same molecule, the growth is 92.3% with IGROV1 ovarian, 89.8% with OVCAR-3 ovarian, 92.9% in the assay with HS 578T breast and 91.3% in the assay on NCI/ADR-RES ovarian.

As to `N/C(=N\C(N)=N\c1nc2ccccc2s1)c1cccc(Cl)c1`, the growth in the assay with SR leukemia was 16.6%; in the assay on RPMI-8226 leukemia, 80.8%; in the assay with OVCAR-8 ovarian, 70.8%; in the assay on OVCAR-5 ovarian, 111%; with OVCAR-4 ovarian, 71.5%; with SK-OV-3 ovarian, 98.3%. Also, the growth was 75.9% in the assay on IGROV1 ovarian, 99.2% with OVCAR-3 ovarian, 97% in the assay on HS 578T breast and 77.4% in the assay on NCI/ADR-RES ovarian.

Turning to `CCNC(=O)Oc1ccc(/C(=C(\C)c2ccccc2)c2ccc(OCCN(CC)CC)cc2)cc1`, the growth in the assay with SR leukemia is 26.1%; in the assay on RPMI-8226 leukemia, 74.6%; in the assay on OVCAR-8 ovarian it was 78.3%; in the assay on OVCAR-5 ovarian, 88.2%; in the assay with OVCAR-4 ovarian it was 80.8%; in the assay on SK-OV-3 ovarian, 83.9%. Moreover, the growth in the assay on IGROV1 ovarian is 84.3%; in the assay with OVCAR-3 ovarian, 93.7%; with HS 578T breast, 69%; in the assay on NCI/ADR-RES ovarian, 85%.

Consider `Cc1nn(-c2ccccc2)c(Cl)c1/C=C/C(=O)c1ccc(F)cc1`, for which the growth with SR leukemia is 4.28% (active); in the assay on RPMI-8226 leukemia, -15.6% (active); with OVCAR-8 ovarian, 86.4%; in the assay with OVCAR-5 ovarian it was 97.4%; with OVCAR-4 ovarian, 93.1%; with SK-OV-3 ovarian, 110%. The growth was 104% in the assay with IGROV1 ovarian, 102% in the assay with OVCAR-3 ovarian, 114% in the assay on HS 578T breast and 93.2% with NCI/ADR-RES ovarian.

In the case of `O=C(/C=C/c1ccc(Cl)cc1)c1ccc(NC(=O)N2CCN(c3cc4c(cc3F)c(=O)c(C(=O)O)cn4C3CC3)CC2)cc1`, the growth in the assay on SR leukemia is 22%; with RPMI-8226 leukemia, 79.1%; in the assay on OVCAR-8 ovarian it was 65.3%; in the assay with OVCAR-5 ovarian, 103%; in the assay on OVCAR-4 ovarian, 99.2%; in the assay on SK-OV-3 ovarian, 99.1%. Besides, the growth is 89.2% in the assay with IGROV1 ovarian, 93.8% with OVCAR-3 ovarian, 86.7% with HS 578T breast and 99.8% in the assay with NCI/ADR-RES ovarian.

`Nc1ccccc1NC(=O)c1ccc(-n2nc(-c3ccccc3)c3ccccc32)cc1`: the growth was 48.6% in the assay with SR leukemia; -8.09% (active) in the assay with RPMI-8226 leukemia; 62.6% in the assay with OVCAR-8 ovarian; 87.1% in the assay on OVCAR-5 ovarian; 77% with OVCAR-4 ovarian; 107% in the assay with SK-OV-3 ovarian. For the same molecule, the growth with IGROV1 ovarian is 68.5%; in the assay on OVCAR-3 ovarian, 72.6%; in the assay with HS 578T breast, 83.5%; in the assay with NCI/ADR-RES ovarian, 54%.

For the molecule `C=C1C(=O)O[C@H]2[C@H]1CC/C(COC(=O)NCC(C)c1ccc(CC(C)C)cc1)=C\CC[C@@]1(C)O[C@@H]21` (stereo not given in full), the growth with SR leukemia is -2.59% (active); with RPMI-8226 leukemia, -35.7% (active); with OVCAR-8 ovarian, -51% (active); with OVCAR-5 ovarian, 62.4%; with OVCAR-4 ovarian, -43.8% (active); in the assay on SK-OV-3 ovarian, 100%. Moreover, the growth with IGROV1 ovarian was -69.5% (active); in the assay on OVCAR-3 ovarian, -85.5% (active); in the assay with HS 578T breast it was 16%; in the assay with NCI/ADR-RES ovarian it was 28.6%.

On to `Cc1ccc(NS(=O)(=O)c2ccc(-c3cnc(C4CC4)o3)cc2)cc1C(F)(F)F`, for which the growth is 28.6% in the assay on SR leukemia; 55.2% in the assay with RPMI-8226 leukemia; 78.5% in the assay with OVCAR-8 ovarian; 93.2% with OVCAR-5 ovarian; 69.4% with OVCAR-4 ovarian; 86.8% in the assay with SK-OV-3 ovarian. Also, the growth was 51.8% in the assay with IGROV1 ovarian, 24.5% with OVCAR-3 ovarian, 69% in the assay with HS 578T breast and 43.3% in the assay on NCI/ADR-RES ovarian.

Take `COc1ccc(/C=C2\Oc3cc(OCCCN4CCCCC4)ccc3C2=O)cc1OC`: the growth in the assay on SR leukemia was -18.7% (active); in the assay on RPMI-8226 leukemia, 90.6%; in the assay on OVCAR-8 ovarian, 94.4%; with OVCAR-5 ovarian, 95.2%; with OVCAR-4 ovarian it was 89.4%; in the assay with SK-OV-3 ovarian, 113%. Besides, the growth in the assay on IGROV1 ovarian was 93.9%; with OVCAR-3 ovarian, 93%; with HS 578T breast it was 92%; with NCI/ADR-RES ovarian, 97.1%.
